Experimental findings from PubChem BioAssay (Tox21) are described below.

Inconclusive results are not listed. Where a call stands in place of a potency, no number is given. Activity calls are given as the source filed them. Calls come from the whole dose curve; as a rule, active = well fitted inhibition curve with a large enough effect in the repeat runs; inconclusive = weak or mixed curves; inactive = no such curve, though single readings can be large or run the other way.
Potency is the fitted concentration of half-maximal effect.

The nature of the assay: qHTS assay to identify small molecule antagonists of the estrogen related receptor (ERR) signaling pathway from Tox21 library (AID 1224848). Note: nearly all actives have a fitted effect of over 50% in size. To be noted: ERR reporter cell line, luciferase antagonist mode, 18 h; series mostly up to 92.4 µM. The text has this: U.S. Tox21 Program National Center for Advancing Translational Sciences [NCATS] NIH Chemical Genomics Center [NCGC] U.S. Environmental Protection Agency [EPA] National Institutes of Environmental Health Sciences [NIEHS] National Toxicology Program [NTP] U.S. Food and Drug Administration [FDA] Tox21 Assay Overview: Estrogen related receptors (ERRs), the first orphan nuclear receptors discovered, play an important role in the control of cellular energy metabolism. ERRs are required for high-energy production in response to the environmental challenges. ERR-alpha was also identified as an adverse marker for breast cancer progression; ERR-alpha-positive tumors have a poor prognosis. To screen and to identify environmental compounds that perturb the ERR signaling pathways could provide valuable information for potential therapeutic or preventive measures in the treatment of metabolic disease. For identifying ERR antagonists, ERR cell line (provided by NTP) has been used to screen Tox21 10K library.
Tox21 Assay Protocol Summary: The ERR cells were dispensed at 2,000 cells/5 ul/well in 1536-well white plates using a Multidrop dispenser. After the assay plates were incubated at a 37 C/5% CO2 incubator for 6 hours, 23 nL of compounds dissolved in DMSO, positive and negative controls or DMSO only was transferred to the assay plate by a pin tool. The plates were incubated at 37 C for 18 hours. 4 ul/well of One-Glo reagent was added into the assay plates using a Flying Reagent Dispenser. After 30-minute incubation at room temperature, the luminescence intensity in the plates was measured using a ViewLux plate reader.
As to `C[C@H]1C[C@H](O)c2ccsc2S1(=O)=O`, the Potency result was “inactive”. The value for `c1cc(N(CC2CO2)CC2CO2)ccc1Cc1ccc(N(CC2CO2)CC2CO2)cc1` (stereo not given) was 21.7 µM (active); that for `Cc1cc(O)ccc1O` was “inactive”; that for `CCCCCCNC(=O)n1cc(F)c(=O)[nH]c1=O` was “inactive”.

As to `COC(=O)C1=C(C)NC(C)=C(C(=O)O[C@@H]2CCCN(Cc3ccccc3)C2)[C@@H]1c1cccc([N+](=O)[O-])c1`, the Potency is 23.7 µM (active). Turning to `CCCC(C(=O)OCCN(CC)CC)(c1ccccc1)c1ccccc1`, the Potency was 29.8 µM (active).

Regarding `Cc1ccccc1N=C(N)Nc1ccccc1C`, the Potency result was “inactive”. The value for `O=c1c(O)c(-c2ccc(O)cc2)oc2cc(O)cc(O)c12` was “inactive”; that for `O=C(O)CCc1nc(-c2ccccc2)c(-c2ccccc2)o1` was “inactive”; that for `CN1C(=O)N(c2ccccc2Br)Cc2cnc(Nc3ccc4c(c3)OCC(CO)O4)nc21` (stereo not given) was 8.63 µM (active).

`C[C@@]12CCC[C@H]1[C@@H]1CC[C@H]3C[C@@H](O)CC[C@]3(C)[C@H]1CC2`: the Potency entry is “inactive”. Consider `COc1ccccc1NC(=O)c1cc2ccccc2cc1O`, for which the Potency was 19.3 µM (active). The same measure for `NC(=O)c1ccncc1`: “inactive”. The value for `CC(C)=CCC/C(C)=C/CC/C(C)=C/CCC(=O)OC/C=C(\C)CCC=C(C)C` was “inactive”. The same measure for `CN1C[C@H](C(=O)N[C@]2(C)O[C@@]3(O)[C@@H]4CCCN4C(=O)[C@H](Cc4ccccc4)N3C2=O)C[C@@H]2c3cccc4[nH]cc(c34)C[C@H]21`: 29.8 µM (active). For `CCC(C)COC(C)=O` (stereo not given), the Potency result was “inactive”. For the compound `CC(O)c1ccccc1` (stereo not given), the Potency entry was “inactive”. With `O=C1c2ccccc2C(=O)C1c1ccc(Br)cc1`, the Potency entry is “inactive”. `Oc1ccc(Cl)c2cccnc12`: the Potency was 29.8 µM (active). The value for `CCCCCC[C@@H](O)C/C=C\CCCCCCCC(=O)OCC(O)CO` (stereo not given in full) was “inactive”; that for `CC(C)=CC(=O)C=C(C)C` was “inactive”.

As to `CCC(C)(C)OC`, the Potency entry was “inactive”. Take `CC(=O)OCCN(CCOC(C)=O)c1ccc(N=Nc2ccc([N+](=O)[O-])cc2C#N)cc1`: the Potency was 61.1 µM (active). The value for `Cc1cc(O)c(C)c(C)c1O` was “inactive”. Take `CC(=O)Nc1ccc(C)cc1C`: the Potency result is “inactive”. The value for `O=C1Cc2ccccc2N1c1c(Cl)cccc1Cl` was 48.6 µM (active). Turning to `CC(CO)CO`, the Potency result is “inactive”. Regarding `CN1C(=O)c2ccccc2C1=O`, the Potency entry was “inactive”. The same measure for `O=C1Cc2cc(Cl)ccc2N1`: “inactive”; for `CC1=C(Br)C(=O)C(Br)=C/C1=C(/c1ccccc1S(=O)(=O)O)c1cc(Br)c(O)c(Br)c1C`: 18.6 µM (active).

Take `Oc1cc2c(cc1O)[C@H]1c3ccc(O)c(O)c3OC[C@@]1(O)C2`: the Potency was 49.2 µM (active). The value for `OC1(c2ccccc2)CCNCC1` was “inactive”.

In the case of `CCCCC(CC)CN` (stereo not given), the Potency entry was “inactive”. The value for `COc1ncnc(NS(=O)(=O)c2ccc(N)cc2)c1OC` was “inactive”. The same measure for `c1csc(SSc2cccs2)c1`: 61.1 µM (active). The same measure for `O=c1[nH]c2ccc(Cl)cc2o1`: “inactive”.

In the case of `CC(C)C=O`, the Potency entry is “inactive”. The value for `C/C=C/C=C/C=O` was “inactive”; that for `CC(C)=CCC/C(C)=C/CC/C(C)=C/C(=O)OCC(=O)[C@@]1(O)CC[C@H]2[C@@H]3CCC4=CC(=O)C=C[C@]4(C)[C@H]3[C@@H](O)C[C@@]21C` was 6.68 µM (active); that for `C[C@@H]1CC(=O)NN=C1c1ccc(NN=C(C#N)C#N)cc1` was 13.3 µM (active).
